# Test results: PubChem BioAssay (NCATS)
# Values joined by “and” are separate entries in the source; they are usually repeats but may differ in a detail not shown here. Equal entries are not always repeated. Records with an inconclusive call do not appear. A number with no mark means an inactive call. Active and inactive are the calls of the source. The call rests on the fitted dose curve; in most records, active means well fitted inhibition curve with a large enough effect; inconclusive means small, poorly fitted or top-dose-only effect; inactive means flat fitted curve, though single readings scatter.
# Columns and labels:
# CRL-7250 = normal cell line; experiment: Cytotoxic Profiling of Annotated Libraries Using Quantitative High-Throughput Screening (AID 1296008); details: Five cell lines viability, CellTiter-Glo ATP luminescence, 48-72 h; max response: hits give low values; on max response: on the % scale 0 is the no-effect control and ±100 the full control effect
# Outline: (§1)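 Compounds were pin-transferred onto cells and incubated 48 or 72 hr at 37 degree Celsius, 95% humidity. CellTiter-Glo was added, plates sat 10 min at room temperature, then ATP-coupled luminescence was imaged as the viability read-out.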
# NIH3T3 = experiment: as above; details: Five cell lines viability, CellTiter-Glo ATP luminescence, 48-72 h; max response: hits give low values
# Outline: as §1
# HEK293 = experiment: as above; details: Five cell lines viability, CellTiter-Glo ATP luminescence, 48-72 h; max response: hits give low values
# Outline: as §1
# HaCat = experiment: as above; details: Five cell lines viability, CellTiter-Glo ATP luminescence, 48-72 h; max response: hits give low values
# Outline: as §1
# KB-3-1 = experiment: as above; details: Five cell lines viability, CellTiter-Glo ATP luminescence, 48-72 h; max response: hits give low values
# Outline: as §1
# SC27B = experiment: qHTS profiling for inhibitors of Plasmodium falciparum proliferation (AID 504749); details: P. falciparum in erythrocytes, SYBR Green DNA, 72 h; series mostly up to 28.7 µM
# Outline: (§2)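 P. falciparum-infected erythrocytes (0.3% parasitemia, 2.5% hematocrit final) were exposed to compounds for 72 h at 37 C in 5% CO2, then lysed with SYBR Green buffer overnight at room temperature; parasite DNA fluorescence was normalized to artemisinin and DMSO controls.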
# TAB109 = experiment: as above; details: P. falciparum in erythrocytes, SYBR Green DNA, 72 h; series mostly up to 28.7 µM
# Outline: as §2
# TAB113 = experiment: as above; details: P. falciparum in erythrocytes, SYBR Green DNA, 72 h; series mostly up to 28.7 µM
# Outline: as §2
# TAB165 = experiment: as above; details: P. falciparum in erythrocytes, SYBR Green DNA, 72 h; series mostly up to 28.7 µM
# Outline: as §2
# PC49 = experiment: as above; details: P. falciparum in erythrocytes, SYBR Green DNA, 72 h; series mostly up to 28.7 µM
# Outline: as §2
# Further: nearly all actives have a fitted effect of over 60% in size.
# Potency means the concentration at half of the fitted maximal effect.
smiles,measurement,setting,value
Cc1c(C)c2c(c(C)c1OC(=O)CCC(=O)OCCO)CC[C@@](C)(CCC[C@H](C)CCC[C@H](C)CCCC(C)C)O2,max response,CRL-7250,-109%
same,max response,NIH3T3,-19.3%
CC(C)=CCC/C(C)=C/CC/C(C)=C/C(=O)OCC(=O)[C@@]1(O)CC[C@H]2[C@@H]3CCC4=CC(=O)C=C[C@]4(C)[C@H]3[C@@H](O)C[C@@]21C,Potency,HEK293,10.6 µM (active)
CC[N+](CC)(CC)CCOC(=O)C(C1CCCC1)C1CCCC1,outcome,CRL-7250,inactive
same,max response,HaCat,-3.44%
same,max response,NIH3T3,-5.66%
COc1cc2c(cc1OC)CN(C(=O)[C@H](C)N[C@@H](CCc1ccccc1)C(=O)O)[C@H](C(=O)O)C2,outcome,HEK293,inactive
same,max response,HaCat,0.663%
same,max response,NIH3T3,-7.08%
Cc1cccc(N(C)C(=S)Oc2ccc3c(c2)C2CCC3C2)c1 (centres undefined),Potency,CRL-7250,29.9 µM (active)
same,max response,NIH3T3,-24.5%
N#CSCC(=O)O,max response,HEK293,0.303%
same,outcome,HaCat,inactive
same,outcome,NIH3T3,inactive
CCOC(=O)[C@H](CCc1ccccc1)N[C@@H](C)C(=O)N(CC(=O)O)C1Cc2ccccc2C1,max response,CRL-7250,0.8%
same,max response,KB-3-1,-12.3%
CC(C)Cc1ccc(C(C)C(=O)OCc2ccccn2)cc1 (centres undefined),max response,CRL-7250,-2.57%
same,outcome,HaCat,inactive
same,max response,NIH3T3,-1.73%
CC(=O)O[C@@H]1C(=O)O[C@@H]2[C@H]1OC(=O)[C@@H]2OC(C)=O,max response,HEK293,-3.32%
Cc1ccc(CCn2c3c(c4cc(Cl)ccc42)CN(C)CC3)cn1,max response,CRL-7250,-3.39%
same,outcome,HaCat,inactive
same,max response,NIH3T3,0.803%
CC[C@@H]([C@H](C)O)n1ncn(-c2ccc(N3CCN(c4ccc(OC[C@@H]5CO[C@@](Cn6cncn6)(c6ccc(F)cc6F)C5)cc4)CC3)cc2)c1=O,Potency,HEK293,7.5 µM (active)
same,max response,HaCat,-3.01%
CC(C)(C)c1ccc(C(=O)CCCCl)cc1,outcome,CRL-7250,inactive
same,max response,HaCat,3.33%
same,outcome,NIH3T3,inactive
CCOC(=O)c1cc(=O)c2c(OCC(COc3cccc4oc(C(=O)OCC)cc(=O)c34)OC(=O)[C@@H](N)CCCCN)cccc2o1,max response,HEK293,4.3%
same,outcome,HaCat,inactive
same,outcome,NIH3T3,inactive
CCCCCCCCCCCCCCCC[n+]1ccccc1,Potency,SC27B,10 µM (active)
same,Potency,TAB109,8.91 µM (active)
same,Potency,TAB113,5.01 µM (active)
same,Potency,TAB165,4.47 µM (active)
same,Potency,CRL-7250,1.5 µM (active)
same,Potency,HaCat,5.96 µM (active)
same,Potency,NIH3T3,16.8 µM (active)
Oc1cccc2[nH]ccc12,max response,HEK293,2.46%
same,max response,HaCat,-5.11%
same,max response,NIH3T3,-6.12%
OCCOCCN1CCN(C(c2ccccc2)c2ccc(Cl)cc2)CC1 (centres undefined),max response,HEK293,-4.98%
same,max response,HaCat,-23.3%
same,max response,KB-3-1,15.7%
same,outcome,NIH3T3,inactive
O=C(Nc1ccc(Cl)cc1)Nc1ccc(Cl)c(C(F)(F)F)c1,max response,HEK293,-107%
CCOC(=O)C1=C(C)NC(C)=C(C(=O)OCC)C1c1ccccc1/C=C/C(=O)OC(C)(C)C,Potency,HEK293,7.5 µM (active)
OC1(c2ccc(Cl)c(C(F)(F)F)c2)CCN(CCCC(c2ccc(F)cc2)c2ccc(F)cc2)CC1,Potency,HEK293,8.41 µM (active)
same,Potency,KB-3-1,23.1 µM (active)
Cc1ccc(Cl)c(OCC(O)CNC(C)(C)C)c1 (centres undefined),outcome,CRL-7250,inactive
same,max response,HaCat,2.84%
same,max response,NIH3T3,1.79%
CCCC(=O)O[C@]1(C(=O)CCl)[C@@H](C)C[C@H]2[C@@H]3CCC4=CC(=O)C=C[C@]4(C)[C@@]3(F)C(=O)C[C@@]21C,max response,CRL-7250,-8.55%
same,max response,HaCat,-2.69%
same,max response,NIH3T3,-3.48%
Brc1ccccc1-c1ccccc1,max response,HEK293,-9.62%
same,max response,HaCat,-6.21%
same,max response,NIH3T3,-3.48%
NC(=O)C1(N2CCCCC2)CCN(CCCN2c3ccccc3CCc3ccc(Cl)cc32)CC1,Potency,HEK293,10.6 µM (active)
CN(C)[C@@H]1C(=O)C(C(N)=O)=C(O)[C@@]2(O)C(=O)C3=C(O)c4c(O)cccc4C[C@H]3C[C@@H]12,max response,CRL-7250,-0.669%
same,max response,HaCat,-5.74%
same,max response,NIH3T3,1.19%
C/C(=C(/OCCOc1ccc(Cl)cc1)c1ccc(Cl)cc1Cl)n1ccnc1,max response,NIH3T3,-25.5%
Nc1nc2ccccc2n1Cc1ccc(F)cc1,outcome,HaCat,inactive
same,outcome,NIH3T3,inactive
Cc1cccc(N(C)C(=S)Oc2ccc3c(c2)CCC3)c1,max response,HaCat,-7.13%
same,max response,NIH3T3,-6.52%
CC(NCCC(c1ccccc1)c1ccccc1)c1ccccc1 (centres undefined),Potency,PC49,5.01 µM (active)
same,Potency,SC27B,11.2 µM (active)
same,Potency,TAB109,12.6 µM (active)
same,Potency,TAB165,11.2 µM (active)
Clc1ccc2c(c1)N=C(N1CCNCC1)c1ccccc1N2,max response,HaCat,2.45%
COc1c(C)c2c(c(O)c1C/C=C(\C)CCC(=O)OCCN1CCOCC1)C(=O)OC2,max response,HaCat,-40.9%
Cc1nc(N)nc(N)c1-c1ccc(Cl)c(Cl)c1,Potency,HEK293,1.06 µM (active)
same,Potency,NIH3T3,0.841 µM (active)
CC(CC1c2ccccc2CCc2ccccc21)CN(C)C (centres undefined),max response,HaCat,1.42%
CCCCCCCCCCCCCCCC[N+](C)(C)Cc1ccccc1,Potency,PC49,10 µM (active)
same,Potency,SC27B,1 µM (active)
same,Potency,TAB109,3.98 µM (active)
same,Potency,TAB113,14.1 µM (active)
same,Potency,TAB165,12.6 µM (active)
same,Potency,HEK293,5.31 µM (active)
same,Potency,NIH3T3,11.9 µM (active)
C[N+](C)(C)CCO,max response,KB-3-1,-9.9% and -0.543%
CC(C)C[C@H](NC(=O)CNC(=O)[C@H](Cc1ccc(O)cc1)NC(=O)[C@H](CO)NC(=O)[C@H](Cc1c[nH]c2ccccc12)NC(=O)[C@H](Cc1cnc[nH]1)NC(=O)[C@@H]1CCC(=O)N1)C(=O)N[C@@H](CCCN=C(N)N)C(=O)N1CCC[C@H]1C(=O)NCC(N)=O (stereo in doubt),max response,KB-3-1,-12.3%
CN1CCC(Nc2ncc3ncnc(Nc4ccc(F)c(Cl)c4)c3n2)CC1,Potency,TAB109,11.2 µM (active)
same,Potency,TAB165,11.2 µM (active)
same,Potency,HaCat,0.237 µM (active)
same,max response,KB-3-1,-0.0832%
O=C(CCC1CCN(Cc2ccccc2)CC1)c1ccc2c(c1)NCCCC2,max response,HaCat,2.9%
same,max response,KB-3-1,-12.9%
O=C(OCC(O)CO)c1ccccc1Nc1ccnc2c(C(F)(F)F)cccc12 (centres undefined),max response,HaCat,-6.27%
same,max response,NIH3T3,-7.27%
COC(=O)C1=C(C)NC(COC(N)=O)=C(C(=O)OC(C)C)C1c1cccc(Cl)c1Cl (centres undefined),max response,KB-3-1,2.72%
same,Potency,NIH3T3,15 µM (active)
COc1ccc(OC(=O)N(CC(=O)O)Cc2ccc(OCCc3nc(-c4ccccc4)oc3C)cc2)cc1,max response,HaCat,-6.17%
same,max response,NIH3T3,0.554%
CCC(C(=O)OCCN1CCOC(c2ccccc2)C1C)c1ccccc1 (centres undefined),outcome,HaCat,inactive
same,max response,NIH3T3,-22.2%
C[C@H](N)C(=O)N[C@@H](C)C(=O)NC1[C@H]2CN(c3nc4c(cc3F)c(=O)c(C(=O)O)cn4-c3ccc(F)cc3F)C[C@@H]12 (some centres undefined),max response,HaCat,0.555%
NCC(=O)O,max response,HaCat,-52.5%
same,max response,NIH3T3,-6.02%
Cc1ncc([N+](=O)[O-])n1C,outcome,HEK293,inactive
same,max response,NIH3T3,-19.7%
CCCC(=O)O[C@]1(C(=O)CC)CC[C@H]2[C@@H]3CCC4=CC(=O)CC[C@]4(C)[C@H]3[C@@H](O)C[C@@]21C,max response,HaCat,-13.1%
same,max response,NIH3T3,-5.79%
NC(N)=NCCCCN=C(N)N,max response,KB-3-1,-9.65%
CCOC(=O)N1CCC(n2c(=O)[nH]c3cc(Cl)ccc32)CC1,max response,HaCat,-12.1%
same,max response,NIH3T3,3.06%
COc1ccc(-n2nc(CCC(=O)N(C)O)cc2-c2ccc(Cl)cc2)cc1,outcome,HaCat,inactive
O=C1OC2(c3ccccc31)c1cc(I)c(O)c(I)c1Oc1c2cc(I)c(O)c1I,outcome,HaCat,inactive
same,max response,NIH3T3,-20.5%
CN1CCCN(C(c2ccccc2)c2ccc(Cl)cc2)CC1 (centres undefined),Potency,PC49,5.01 µM (active)
same,Potency,TAB165,7.94 µM (active)
same,max response,KB-3-1,0.505%
N#C/C(=C1/SC[C@@H](c2ccc(Cl)cc2Cl)S1)n1ccnc1,max response,HaCat,-0.746%
same,max response,KB-3-1,-3.46% and -14.6% and -17.3%
same,max response,NIH3T3,-5.57%
O=[N+]([O-])c1ccc(O)c2ncccc12,Potency,PC49,inactive
same,Potency,TAB165,14.1 µM (active)
same,Potency,HEK293,8.41 µM (active)
same,Potency,NIH3T3,15 µM (active)
CCCCC/C=C\C/C=C\CCCCCCCC(=O)NC(C)c1ccccc1 (centres undefined),max response,HaCat,-11.3%
same,max response,KB-3-1,-8.18%
same,max response,NIH3T3,-26.3%
C[C@H]1C[C@H]2[C@@H]3CCC4=CC(=O)C=C[C@]4(C)[C@H]3C(=O)C[C@]2(C)[C@@]1(O)C(=O)CO,max response,HaCat,-5.83%
same,outcome,NIH3T3,inactive
CC(C)(c1ccc(O)cc1)c1ccc(O)cc1,max response,HaCat,-13.2%
Nc1ncnc2nc[nH]c12,Potency,PC49,inactive
same,Potency,SC27B,inactive
same,Potency,TAB109,inactive
same,Potency,TAB113,inactive
same,Potency,TAB165,inactive
O=C1NC(c2cccc([N+](=O)[O-])c2)=CCN1c1ccccc1O,max response,KB-3-1,-1.53%
OCc1c[nH]c2ccccc12,Potency,HEK293,21.7 µM (active)
same,max response,KB-3-1,-7.74%
O=C(Nc1ccc(Cl)cc1)Nc1ccc(Cl)c(Cl)c1,Potency,PC49,2.24 µM (active)
same,Potency,SC27B,2.24 µM (active)
same,Potency,TAB109,3.55 µM (active)
same,Potency,TAB113,2.24 µM (active)
same,Potency,TAB165,1.78 µM (active)
same,Potency,HEK293,7.5 µM (active)
COC(=O)c1cc(Cl)ccc1NS(=O)(=O)C(F)(F)F,max response,HaCat,-18%
same,max response,NIH3T3,-7.02%
O=S(=O)(O)c1ccc2nc(-c3ccccc3)[nH]c2c1,Potency,PC49,inactive
same,Potency,SC27B,inactive
same,Potency,TAB109,inactive
same,Potency,TAB113,inactive
same,Potency,TAB165,inactive
same,max response,HaCat,-12.3%
CCC[C@H](N[C@@H](C)C(=O)N1[C@H](C(=O)O)C[C@@H]2CCCC[C@@H]21)C(=O)OCC,max response,HaCat,1.07%
same,max response,NIH3T3,-9.35%
CN1CCC(N(Cc2cccs2)c2ccccc2)CC1,max response,HaCat,-4.44%
same,max response,NIH3T3,-5.48%
